esBAF inh – Bmi1 luciferase reporter increase in mESCs, primary screen, esBAF inhibitor project, mouse ES cells, Bmi1 luciferase knock-in, single point; AID 602393, 2012; 24 h; 100% = twice the neutral-well signal; 350,000 compounds, 2% hits; reporter increase, % at 12.5 µM; in the data active means activation above about 40%; inconclusive means no clear call, values can overlap the other calls;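 further: 0% = median of the plate's neutral control wells and 100% = double that signal; a rise in the Bmi1 reporter signal indicates esBAF inhibition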
Wnt act – Wnt/beta-catenin pathway activators, primary screen, cell-based, plate reader, single point. Wnt/beta-catenin reporter cell assay, activator. activation, % at 9.35 µM. 300,000 compounds, 1.2% hits. AID 743398, 2014; in the data active means activation above about 30%, passing the limit was not always enough; inconclusive means no clear call, values can overlap the other calls;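 further: 0% = neutral control wells and 100% = positive control wells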
MITF act – activators of MITF-driven TRPM1 promoter reporter, primary screen, cell-based, SK-MEL-5, luciferase, single point | SK-MEL-5 TRPM1-promoter luciferase, 24 h; % of positive control, neutral wells = 0 | activation, % at 12.5 µM | 300,000 compounds, 0.75% hits;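 active means mean activation of at least 80% with every replicate also reaching 80%; inconclusive means mean reaches 80% but some replicate falls short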;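 further: 0% = neutral control wells and 100% = parthenolide positive control wells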
PHOSPHO1 inh – PubChem AID 1565 | recombinant PHOSPHO1, absorbance phosphatase assay | inhibition, % at 13.3 µM | Phosphoethanolamine/phosphocholine phosphatase (Homo sapiens), Q8TCT1 | 290,000 compounds, 1.1% hits; in the data active means inhibition above about 60%
Target sequence (Q8TCT1 whole entry, looked up): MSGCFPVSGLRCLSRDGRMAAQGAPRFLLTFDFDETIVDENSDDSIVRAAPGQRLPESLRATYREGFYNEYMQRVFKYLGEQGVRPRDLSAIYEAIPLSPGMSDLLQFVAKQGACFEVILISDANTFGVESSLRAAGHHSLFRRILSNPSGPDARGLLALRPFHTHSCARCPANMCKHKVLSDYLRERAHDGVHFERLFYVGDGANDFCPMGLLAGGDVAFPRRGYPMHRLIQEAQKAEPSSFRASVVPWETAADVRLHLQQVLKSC
APOBEC3G inh – APOBEC3G DNA deaminase inhibitors, primary screen, biochemical, fluorescence, single-stranded DNA substrate, uHTS | 330,000 compounds, 0.28% hits | AID 493012, 2011 | inhibition, % at 20 µM | DNA dC->dU-editing enzyme APOBEC-3G (Homo sapiens), Q9HC16 | recombinant A3G, ssDNA deamination FAM/TAMRA fluorescence;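 active means inhibition of at least 40% at 20 µM, with no more than 30% in the related APOBEC3A deaminase screen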;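 further: plate controls were DMSO wells with A3G for no effect and wells lacking A3G enzyme for full effect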
A3A deaminase – APOBEC3A ssDNA deaminase inhibitors, primary screen, selectivity assay for APOBEC3G inhibitor project, biochemical, FAM/TAMRA oligo cleavage fluorescence; inhibition, % at 20 µM; recombinant A3A, FAM/TAMRA ssDNA deamination fluorescence; 330,000 compounds, 0.41% hits; DNA dC->dU-editing enzyme APOBEC-3A (Homo sapiens), P31941;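 active means at least 40% inhibition at 20 µM here, with at most 30% in a related deaminase screen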;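 further: plate controls were A3A with DMSO for no effect and wells lacking A3A enzyme for full effect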
Target sequence (P31941 whole entry, looked up): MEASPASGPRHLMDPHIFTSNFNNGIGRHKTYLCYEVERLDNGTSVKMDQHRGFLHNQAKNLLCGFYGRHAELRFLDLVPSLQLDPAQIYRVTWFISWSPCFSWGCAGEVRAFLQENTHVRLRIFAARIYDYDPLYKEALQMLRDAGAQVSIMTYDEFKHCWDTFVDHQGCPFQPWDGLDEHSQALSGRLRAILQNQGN
The depositor's hits bear a star; ? = inconclusive; / = no result shown. Most compounds without a hit are left out; they make up all but 3.6% or so of the library.

SMILES	esBAF inh	Wnt act	MITF act	PHOSPHO1 inh	APOBEC3G inh	A3A deaminase
CN(C)c1ccc(/C=N/Nc2nc3ccccc3o2)cc1	-66.1	26.6	-9.0	9.4	-5.6	-4.4
O=C(C[C@@H]1C=C[C@H](NC(=O)NC2CCCCC2)[C@H](CO)O1)NCc1ccccc1	-5.1	/	/	/	/	/
O=C(Nc1ccc2c(c1)CCC2)c1cccc(OC(F)F)c1	?	64.9*	/	/	-5.5	-2.7
COc1cc(CC(=O)O)c(C(C)=O)cc1OC	48.1*	/	-11.8	24.2	-3.4	2.1
O=C1/C(=C\c2cccnc2)CCc2ccccc21	4.8	-3.1	16.0	18.3	-2.8	-3.2
Cc1ccc(C(=O)CC(=O)c2ccccc2C)c(O)c1	62.2*	11.9	-9.1	37.1	-7.5	-6.5
CSc1ccc(N2C(=O)NC3(CCCCC3)C2=O)cc1	61.5*	18.4	35.0	-3.3	-1.9	-3.1
COc1ccc(-c2nc(-c3ccc(Br)o3)no2)cc1OC	17.6	20.6	74.4	-2.0	-10.1	-4.0
COc1ccc(-c2csc(C(O)c3ccccc3)n2)cn1 (stereo not drawn)	60.6*	/	/	/	/	/
CCC(=O)Nc1c(C(=O)Nc2ccc3c(c2)OCCO3)oc2ccccc12	/	36.4*	97.5*	26.5	-4.0	-5.1
CCC(C)c1ccc(NC(=O)C2CCCN(c3ncccn3)C2)cc1 (stereo not drawn)	48.3*	/	/	-18.1	-8.2	-2.8
Cc1ccc(-c2cc(-c3ccccc3)no2)cc1	11.7	24.0	40.5	/	-8.2	-4.1
CC(=Nc1cccc(C)c1)c1sc2ccccc2c1O	52.3*	/	45.8	35.2	1.6	-2.1
CCc1cc(C(=O)NNC(=S)NC(C)c2ccccc2)cs1 (stereo not drawn)	-1.0	0.1	11.3	64.9*	2.0	3.1
COc1ccc(Nc2ncnc3c2c(C)c(C)n3CCO)cc1	-10.5	41.1*	70.3	23.9	-5.8	-1.5
Cc1ccc(Nc2nc(N)nc(CCl)n2)cc1	/	39.1*	/	50.9	-1.9	-2.2
c1ccc2c(c1)CCCN2Cc1nnnn1CC1CCCO1 (stereo not drawn)	-5.8	/	/	-3.7	-4.7	1.5
Nc1ccc(-c2nc3ccccc3[nH]2)cc1	-35.6	?	6.7	15.2	-4.4	-4.4
O=C(CN1C(=O)NC2(CCCCCC2)C1=O)c1ccc(F)cc1	6.4	3.7	20.9	/	-7.8	-2.2
CC(C#Cc1ccc2c(c1)COc1c3ccccc3nn1-2)OC(C)(C)C (stereo not drawn)	103.6*	15.4	95.2*	/	-11.5	-1.6
Cc1ccc(S(=O)(=O)N(C)C[C@@H]2OCCCC[C@@H](C)Oc3ccc(NC(=O)Nc4ccc5c(c4)OCO5)cc3C(=O)N([C@@H](C)CO)C[C@H]2C)cc1	4.4	/	/	/	/	/
C[C@H](CO)N1C[C@H](C)[C@H](CN(C)C(=O)Nc2cccc(F)c2)OCc2ccccc2-c2c(n(C)c3ccccc23)C1=O	1.4	/	/	/	/	/
N#Cc1ccccc1NC(=S)NC(=O)c1cccs1	45.2*	9.1	-8.6	10.3	-8.2	-4.7
O=Nc1c(-c2c(O)[nH]c3cc(Br)ccc23)[nH]c2ccccc12	111.1*	77.3*	8.0	9.9	7.1	5.9
O=C(Nc1nc2ccc(Cl)cc2s1)C1CC1	/	60.2*	/	/	-11.3	-1.9
O=C(Nc1ccccc1)Nc1cccc(Cl)c1Cl	59.7*	/	8.8	-6.7	-7.1	-2.1
O=C(C[C@H]1C[C@H]2c3cc(NC(=O)Nc4ccc(C(F)(F)F)cc4)ccc3O[C@H]2[C@@H](CO)O1)NCc1ccccn1	1.4	/	/	/	/	/
